CYP2C9 activ: CYP2C9 (human) activation. 96,000 compounds, 1.4% hits. AID 1024. P11712. recombinant CYP2C9, luciferin-H conversion, luminescence; hits give high values; factor 1 = untreated enzyme, 0 = blocked. activation factor at 5 µM;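 active means activation factor of 2 or more for CYP2C9 at a 5 µM dose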;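 further: 0 = sulfaphenazole-blocked wells and 1 = vehicle-only wells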
Target sequence (P11712 whole entry, looked up): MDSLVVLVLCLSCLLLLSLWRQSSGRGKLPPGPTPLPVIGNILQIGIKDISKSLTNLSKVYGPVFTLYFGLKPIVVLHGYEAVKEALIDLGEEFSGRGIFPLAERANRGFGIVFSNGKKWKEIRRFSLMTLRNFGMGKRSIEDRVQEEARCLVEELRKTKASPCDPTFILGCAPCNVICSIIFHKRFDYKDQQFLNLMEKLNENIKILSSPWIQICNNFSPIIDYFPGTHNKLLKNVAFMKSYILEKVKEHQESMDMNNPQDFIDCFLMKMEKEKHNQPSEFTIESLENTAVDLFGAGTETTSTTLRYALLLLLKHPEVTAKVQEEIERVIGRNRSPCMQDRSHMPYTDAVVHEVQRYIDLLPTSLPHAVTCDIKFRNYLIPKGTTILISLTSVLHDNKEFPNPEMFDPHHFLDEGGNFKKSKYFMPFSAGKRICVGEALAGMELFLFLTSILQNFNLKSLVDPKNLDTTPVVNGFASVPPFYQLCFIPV
PTK2B oligo ant: blocks oligomerization of human Pyk2 in cells | Q14289 | Q293 cells, Pyk2 FERM NanoBiT luminescence; hits give low values | z-score (the deposit names both 25 µM and 10 µM) | 99,000 compounds, 0.83% hits | AID 1347419;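 active means Z-score of -3 or lower, scaled per plate to the spread of control and sample wells; inactive means z-score above -3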;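 further: negative z-score means lost luminescence so less FERM oligomerization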
CYP2C9 inhib: blocks human cytochrome P450 2C9; CYP2C9 Supersomes, luciferin-H conversion, luminescence; inhibition, % at 5 µM; 96,000 compounds, 20% hits; AID 777;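 active means blocking of liver enzyme CYP2C9 beyond about 50% at 5 µM, limit read from the data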
CYP2C19 activ: cytochrome P450 2C19 (human) activation; P33261; recombinant CYP2C19, luciferin-H EGE luminescence; hits give high values; 0 = fully inhibited enzyme, 1 = untreated enzyme; activation factor at 5 µM; 96,000 tested, under 10 active;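 active means activation factor of at least 2 at 5 µM in the primary screen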;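 further: 0 = wells with 2.5 mM tranylcypromine and 1 = vehicle-only wells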
CYP2C19 inhib: human CYP2C19 inhibition; 96,000 compounds, 21% hits; P33261; AID 778; CYP2C19 Supersomes, luciferin-H EGE luminescence, 30 min; inhibition, % at 5 µM;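 active means CYP2C19 inhibition above a set limit at 5 µM in the primary screen, cut at about 50% in these data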;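 further: plate controls were negative control wells for no effect and 2.5 mM tranylcypromine positive control for full effect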
The depositor's hits bear a star; . = no result given. Shown are actives, neighbours in structure and some others; about 28% of the full set was active somewhere.

SMILES	CYP2C9 activ	PTK2B oligo ant	CYP2C9 inhib	CYP2C19 activ	CYP2C19 inhib
COc1ccc(NC(=O)CN2CCN(CC(=O)Nc3ccccc3Cl)CC2)cc1Cl	0.4	1.2	57*	0.1	91*
CCCCn1c(SCC(=O)NCc2ccco2)nc2c(sc3ccccc32)c1=O	0.3	-1.5	74*	0.6	37
CC(OC(=O)Cn1c(C(F)(F)F)nc2ccccc21)C(=O)N1CCCc2ccccc21 (stereo unspecified)	0.5	0.03	52*	0.8	17
Nc1nc(N2CCN(C/C=C/c3ccccc3)CC2)nc2ccccc12	0.3	0.05	70*	0.5	51*
COC(=O)c1c(C)cc(C)n2c1nc1ccccc12	1	0.36	2	1	-1
Cc1cc2nc(-c3ccc(SCC(=O)Nc4ccc5c(c4)OCCO5)nc3)[nH]c2cc1C	0.2	-2.3	78*	0.7	31
CCC1Oc2ccccc2N(CC(=O)NCCCN2CCCCC2CC)C1=O (stereo unspecified)	1	-0.14	-5	1	-1
c1ccc(OCCCCn2cnc3ccccc32)cc1	0.9	0.88	9	0.4	60*
CCOCC(=O)Nc1cc(-c2cn3cccnc3n2)ccc1C	1	0.28	4	1	-4
COc1ccc(Cn2cnc3c([N+](=O)[O-])c(C)c(C)cc32)cc1	0.4	-0.47	59*	0.5	53*
O=C(c1ccc(-c2ccccc2)cc1)N1CCN(Cc2ccccn2)CC1	1.1	-1.5	-9	1	-4
CCOc1ccc(NC(=O)CN(C)c2ccc(S(=O)(=O)N(C(C)C)C(C)C)cn2)cc1OCC	0.4	-0.9	57*	0.6	35
COc1ccc(CC(=O)Nc2c3c(nn2C(C)(C)C)CS(=O)C3)cc1 (stereo unspecified)	0.9	.	14	0.8	17
Cc1cccc2cc(C(c3nnnn3CC3CCCO3)N3CCc4ccccc4C3)c(=O)[nH]c12 (stereo unspecified)	0.4	.	60*	0.5	47
COc1cccc(NC(=O)CSc2nc3ccccc3cc2Cc2ccccc2)c1	0.3	0.94	68*	0.1	94*
CCN(CC(O)COc1ccc(OCC(O)CN(CC)C2CCCCC2)cc1)C1CCCCC1 (stereo unspecified)	.	-0.32	.	.	.
Cc1ccc(N2CC(C(=O)Nc3cccnc3)CC2=O)cc1 (stereo unspecified)	0.6	-0.01	37	0.5	50
CCOc1ccccc1NC(=O)CSc1ccccc1	3.6*	-0.52	-257	0.5	51*
COc1ccc(CN2CCN(C(=O)c3cccs3)CC2)c(OC)c1OC	1.1	-0.45	-10	0.8	24
C=CCn1sc(=N)c(C#N)c1N	0.8	0.92	16	1.1	-6
Cc1ccc(-c2nnc(SCC#CCOC(=O)c3cccs3)o2)cc1	1.6	1.6	-55	0.8	16
CCOC(=O)Cc1csc(/C(=N/O)C(N)=O)n1	0.6	0.06	39	0.5	46
COc1ccc(NC(=O)c2ccc(NS(=O)(=O)c3c(C)noc3C)cc2)cc1OC	0.8	-0.91	22	0.9	7
CCOC(=O)C(NC(=O)c1ccc(OC)cc1)(N1CCOCC1)C(F)(F)F (stereo unspecified)	0.4	-0.24	63*	0.7	35
CSc1ccccc1C(=O)NCc1ccc2c(c1)OCO2	0.9	0.69	12	0.1	94*
SMILES	CYP2C9 activ	PTK2B oligo ant	CYP2C9 inhib	CYP2C19 activ	CYP2C19 inhib
Cc1ccccc1Nc1nc(N)nc(CSc2nc3ccccc3c(=O)n2CCCO)n1	0	-1.2	99*	0.1	90*
CCOc1ccc(C(=O)N2CCCC2)cc1OC	1.1	0.05	-5	0.7	26
COc1cccc(C(=O)Nc2cc(=O)n(C)c(=O)n2C)c1OC	1	.	4	1	4
O=C(OCn1ncc(Br)c(Br)c1=O)c1ccc(F)cc1	0.7	1	28	0.1	89*
CCOC(=O)c1ccc(NS(=O)(=O)c2cccc3nsnc23)cc1	0.2	-1.6	78*	0.6	37
COc1ccc(NC(=O)C2CC(=O)OC23CCOC(C)(C)C3)cc1 (stereo unspecified)	0.8	0	15	0.4	57*
COc1ccc(N2CCN(C(=O)Cn3nnc(-c4cccs4)n3)CC2)cc1	1.1	0.08	-7	1.1	-5
Cc1nc(SCC(O)CCl)c([N+](=O)[O-])[nH]1 (stereo unspecified)	.	0.88	.	.	.
CCCN1C2=NCCN2c2cc(C)c(C)cc21	1	0.07	3	1.1	-6
O=C(NCC1CCS(=O)(=O)C1)Oc1ccccc1 (stereo unspecified)	1.1	-0.45	-5	0.8	16
COc1ccc(-c2nc(CSCC(=O)NC3CCCc4ccccc43)c(C)o2)cc1OC (stereo unspecified)	0.3	0.11	66*	0.4	61*
Cn1cccc1CNC(=O)Nc1ccc(Cl)cc1	0.8	-0.22	23	0.4	59*
CC(Oc1ccc(-c2ccccc2)c(F)c1)c1ccn(S(=O)(=O)c2ccc(Cl)cc2)n1 (stereo unspecified)	0.3	-0.22	68*	0.7	32
CC1CCCN(C(=O)C2CCN(S(=O)(=O)c3cccc4cccnc34)CC2)C1 (stereo unspecified)	3.3*	.	-228	0.5	49
O=C(CSc1nnc(CNc2ccc(Cl)cc2)o1)Nc1nc2ccccc2s1	0.5	-0.38	46	1.1	-11
CCOc1ccc(NS(=O)(=O)c2ccc(NS(C)(=O)=O)cc2)cc1	0.4	0.25	64*	0.8	24
O=C(/C=C/c1c(Cl)cccc1Cl)NCCc1ccccc1	2.7*	0.02	-167	0.8	20
O=c1c2ccccc2nc(CSc2nnnn2-c2ccccc2)n1-c1cccc(C(F)(F)F)c1	1	0.92	-1	0.6	41
Cn1c(SC2=CS(=O)(=O)c3ccccc32)nc2ccccc21	1.1	-2.1	-8	0.9	10
CCN(CC)CCOC(=O)C1c2ccccc2Oc2ccccc21	1.1	0.39	-9	0.7	30
Cc1cc(C(=O)Nc2ccc(N3CCOCC3)cc2)c2ccccc2n1	1.1	-0.32	-11	1	0
COc1ccc(-c2nnn(CC(=O)NC3CCCc4ccccc43)n2)cc1OC (stereo unspecified)	1	0.75	1	0.4	64*
CCOc1ccc(Cl)cc1S(=O)(=O)n1cnc2ccccc21	0.8	0.96	19	0	95*
Cc1ccc(-n2cc(C(C)(C)C)[nH]c2=S)cc1	1.4	-0.24	-36	0.4	60*
